Measurements published in PubChem BioAssay (EPA / NIEHS).
The source holds several records for some structures; these can differ, active in one and inactive in another. Active and inactive are the calls of the source. How the source made its calls: active means hit-call score of the fitted dose curve at least 0.9, where 1 is the maximum; inactive means score below 0.9.

Assay: CCTE_Shafer_MEA_dev_burst_rate: CCTE's Neural Network Formation Assay for Burst Rate, Shafer Lab (AID 2284042)
Experimental: CCTE_Shafer_MEA_dev assay is conducted using Axion Biosystems 48 well microelectrode array (MEA) plates and Maestro recording system. Each well of the MEA plate contains a grid of 16 microelectrodes embedded in the culture surface. Electrically active cells, such as neurons, can be cultured over the electrodes, and electrical activity in these cells can be recorded extracellularly. The spontaneous firing of neurons is captured from each electrode on a microsecond timescale providing both temporally and spatially precise data. […] The CCTE_Shafer_MEA_dev assay uses primary cultures of rat cortical neurons. Recordings are made on days post-plating 5, 7, 9 and 12. As these cultures mature over time, neural networks develop functional activity and form cohesive networks in which electrical activity can be highly coordinated. CCTE_Shafer_MEA_dev_burst_rate is 1 of 19 assay components of the CCTE_Shafer_MEA_dev assay. It measures the frequency of single-electrode bursts (temporally-clustered groups of action potential firing) as the total number of bursts divided by the length of the recording in a microelectrode array (MEA) using Axion Biosystems Maestro 768 channel amplifier with the AxIS adaptive spike detector. The mean bursting rate is averaged across the active electrodes to report a well-mean value. To collapse across multiple recordings made on days post-plating 5, 7, 9 and 12, the trapezoidal area-under-the-curve of the component is calculated.Data from the assay component CCTE_Shafer_MEA_dev_burst_rate was analyzed into 1 assay endpoint. This assay endpoint, CCTE_Shafer_MEA_dev_burst_rate, was analyzed in the negative analysis fitting direction relative to DMSO as the negative control and baseline of activity. Using a type of functional reporter, gain or loss-of-signal activity can be used to understand electrical activity.
On the day prior to culture, each well was coated thoroughly with 150 uL of 0.05% polyethyleneimine (PEI, Sigma Cat P3143) in 50 mM HEPES (Sigma Cat H7523) at a pH of 8. The plate was incubated at 37C for one hour. PEI was rinsed out with 500 uL of sterile water three times. Plates were stored at 4C until the day of culture. This culture was plated at a seeding density of 1.5 x 10^5 cells/well on a 48-well MEA plate, prepared as described above. Cells were administered via a 25 uL media/laminin ([…]; Sigma Cat L2020-1MG) drop directly onto the microelectrode array, as adding the cells with the laminin results in better attachment than pre-coating with laminin. After 2 hours, an additional 475 uL of cortical media was added and the cells returned to the incubator. Exposure starts at day 0 of plating and is continued over twelve days of network development until the experiment is terminated. Cells are fed with fresh medium on DIV 5 and 9, following the recordings on those days. The entire volume of media in the well is exchanged and any vehicle or compound treatment is renewed. Complete details are found in OP-NHEERL/ISTD/SBB/TJS/2015-03-r0 (available on request, email shafer.tim@epa.gov). Measurement of the electrical activity is non-invasive, and recordings can be made from the same plate over multiple different days of the culture. In cortical neurons, this allows for the measurement of extracellular action potentials over the period during which networks form in the MEA plate.

Row | Compound | outcome | AC50
1 | c1ccc2cc3c(ccc4ccccc43)cc2c1 | inactive | 
2 | CC#C[C@]1(O)CC[C@H]2[C@@H]3CCC4=CC(=O)CCC4=C3[C@@H](c3ccc(N(C)C)cc3)C[C@@]21C | inactive | 5.1 µM (active)
3 | CN1CCC[C@H]1c1cccnc1 | inactive | 
4 | c1ccc2c(c1)Cc1ccccc1-2 | inactive | 
5 | OCCC(F)(F)C(F)(F)C(F)(F)C(F)(F)C(F)(F)C(F)(F)F | inactive | 
6 | C=C(C)C(=O)OCCC(F)(F)C(F)(F)C(F)(F)C(F)(F)C(F)(F)C(F)(F)F | inactive | 
7 | CC1=C(/C=C/C(C)=C/C=C/C(C)=C/C(=O)O)C(C)(C)CCC1 |  | 4.01 µM (active)
8 | CC(O)CO (stereo unspecified) | inactive | 
9 | OCCC(F)(F)C(F)(F)C(F)(F)C(F)(F)C(F)(F)C(F)(F)C(F)(F)C(F)(F)F | inactive | 
10 | c1ccc2c(c1)ccc1ccccc12 | inactive | 
